PubChem BioAssay AID624330 (Southern Research Specialized Biocontainment Screening …, 2012)
The whole screen tested about 340,000 compounds, of which about 2,100 (0.62%) were called active.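 The calls were made as follows: active = first-screen hits whose inhibition reached a set limit at any dose in the follow-up dose series; inconclusive = inhibition above the set first-screen limit but never retested; inactive = the rest.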 A selection follows. Entries with a potency or affinity are not part of this list.

Molecular target: Rac GTPase-activating protein 1 (Homo sapiens) (UniProt Q9H0H5)
Sequence (Q9H0H5 whole entry, looked up): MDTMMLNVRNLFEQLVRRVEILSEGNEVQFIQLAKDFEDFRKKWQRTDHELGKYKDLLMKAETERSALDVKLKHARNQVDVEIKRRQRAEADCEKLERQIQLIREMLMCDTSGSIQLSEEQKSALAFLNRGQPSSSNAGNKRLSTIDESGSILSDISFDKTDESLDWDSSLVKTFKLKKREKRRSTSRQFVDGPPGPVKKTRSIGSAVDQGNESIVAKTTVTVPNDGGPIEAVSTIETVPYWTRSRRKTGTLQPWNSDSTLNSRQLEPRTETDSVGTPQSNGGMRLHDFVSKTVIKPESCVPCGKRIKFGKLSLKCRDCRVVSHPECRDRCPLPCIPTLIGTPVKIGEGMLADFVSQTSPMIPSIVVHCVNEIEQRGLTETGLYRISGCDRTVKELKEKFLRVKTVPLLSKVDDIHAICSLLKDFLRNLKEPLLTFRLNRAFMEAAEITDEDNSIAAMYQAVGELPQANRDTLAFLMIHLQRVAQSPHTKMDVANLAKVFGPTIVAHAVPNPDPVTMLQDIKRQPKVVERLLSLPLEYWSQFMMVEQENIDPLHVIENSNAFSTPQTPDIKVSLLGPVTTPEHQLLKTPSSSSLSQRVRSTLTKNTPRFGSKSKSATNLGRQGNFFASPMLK
Experiment: MgcRacGAP GTPase-activating activity inhibitors, confirmation, biochemical, ADP Hunter fluorescence, primary and confirmatory (AID 624330);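 also: fluorescence reports GDP produced by GAP-driven GTP hydrolysis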
Conditions: MgcRacGAP-stimulated Rac1 GTP hydrolysis, at 30 µM, active compounds read high, GST-tagged Rac1 F28L mutant substrate

inhibition, inactive:
Cc1cccc(-c2nc(C#N)c(N3CCC(C)CC3)o2)c1 -3.59%
COc1ccccc1/C=N/NC(=O)CC(=O)Nc1ccc(Cl)c(Cl)c1 3.66%
Cc1ccc(S(=O)(=O)NCCC(=O)N2CCN(Cc3ccccc3)CC2)cc1 -1.47%
Cc1ccc(C(=O)OCC(=O)NCc2cccs2)c(C)c1 6.37%
Cc1ccc(Oc2ccccc2NC(=O)CSCC(=O)Nc2cc(C)on2)cc1 3.22%
CN1CCN(CC(=O)Nc2ccccc2C(F)(F)F)CC1 28.9%
COc1ccc(NC(=O)NN2CCN(C)CC2)cc1 2.87%
COc1ccc(S(=O)(=O)N2CCN(C(C)C(=O)Nc3ccc(C(C)C)cc3)CC2)cc1 (centres undefined) 5.24%
CN1CCN(CCNC(=O)Nc2ccccc2C(F)(F)F)CC1 -0.21%
CC1Cc2ccccc2N1C(=O)CSc1nc2ccccc2s1 (centres undefined) 11.8%
CC(C)=NNC(=O)CN1C(=O)NC2NC(=O)NC21 (centres undefined) 6.56%
CC1(C)C2CCC(CN)C1C2 (centres undefined) 5.66%
Cc1nnc2sc(SCC(=O)Nc3cccc(Cl)c3)nn2c1=O 5.95%
COCC(C)n1c(C)cc(C(=O)CSc2nnnn2-c2ccc(O)cc2)c1C (centres undefined) 6.49%
COc1cc(/C=C2\NC(=S)N(C)C2=O)ccc1OCc1ccccc1F -3.41%
Cc1cc(/C=C2\NC(=S)N(C)C2=O)ccc1N1CCCC1 22.4%
O=C(NN=Cc1ccccc1C(=O)O)c1ccc(NS(=O)(=O)c2cccs2)cc1 5.61%
O=C(Cn1ccccc1=O)Nc1ccc(Cl)c(S(=O)(=O)N2CCCCC2)c1 1.69%
Fc1ccccc1-c1csc(-c2cccnc2)n1 -4.78%
Fc1ccc(-c2csc(-c3cccnc3)n2)cc1F 7.05%
c1ccc(-c2csc(-c3cccnc3)n2)cc1 9.56%
NC(=O)c1cc(-c2csc(-c3cccnc3)n2)ccc1O 18.7%
COc1ccc(NC(=O)Nc2cccc3c2O[C@H](CN(C)S(=O)(=O)c2c(C)noc2C)[C@@H](C)CN([C@H](C)CO)C3=O)cc1 6.8%
Fc1ccc(-n2cnnn2)c(F)c1 3.22%
CCCOc1ccc(C(=O)Nc2ccc(N3CCN(C(=O)c4ccco4)CC3)cc2)cc1 3.27%
CCC(C)[C@H](NC(=O)[C@@H]1Cc2ccccc2CN1)C(=O)Nc1ccc2c(c1)OCO2 (some centres undefined) -13.9%
COc1cccc(NC(=O)CN(C)C(C)C(=O)Nc2ccc(S(=O)(=O)N3CCCC3)cc2)c1 (centres undefined) -2.38%
COc1cccc(/C=C/C(=O)OCC(=O)Nc2ccc(S(=O)(=O)N3CCCC3)cc2)c1 1.91%
COc1cc(/C=C/C(=O)OCC(=O)Nc2ccc(C)c(S(=O)(=O)N3CCCCC3)c2)ccc1O 13.2%
COc1cc(/C=C/C(=O)OCC(=O)Nc2cc(S(=O)(=O)N3CCCC3)ccc2Cl)cc(OC)c1OC -3.8%
CCN(CC(=O)Nc1cccc(S(=O)(=O)N2CCCC2)c1)CC(=O)Nc1ccccc1OC 2.96%
COc1cccc(/C=C/C(=O)OCC(=O)Nc2cc(S(=O)(=O)N3CCOCC3)ccc2C)c1 2.2%
CCN(CC)c1ccc(S(=O)(=O)N2CCOCC2)cc1NC(=O)COC(=O)/C=C/c1ccc(C)o1 2.13%
CCN(CC)c1ccc(S(=O)(=O)N2CCOCC2)cc1NC(=O)COC(=O)/C=C/c1ccccc1 -3.02%
C=CCn1c(C(C)C)nc2ccccc21 4.59%
O=C1CN(C(=O)COC(=O)CCc2ccccc2O)c2ccccc2N1 1.54%
N#CC1(N2CCN(C(=O)c3ccccc3)CC2)CCCCC1 8.68%
Clc1ccc(N2CCN(c3ncnc4c3oc3ccccc34)CC2)cc1 -2.02%
CCC(=O)Nc1cccc(C(=O)OCc2cccc([N+](=O)[O-])c2)c1 5.63%
Cc1cc(C(=O)Nc2c(C)n(C)n(-c3ccccc3)c2=O)on1 11.2%
O=C(c1ccc(F)cc1F)N1CCN(S(=O)(=O)c2ccc3c(c2)OCCO3)CC1 7.11%
COc1cc2cnc(CCO[C@H]3CCCCO3)cc2cc1OC 7.49%
COc1ccc(NC(=O)Cc2ccsc2)cc1S(=O)(=O)N1CCOCC1 -4.48%
Cc1ccc(-c2onc3ccc(C4OCCO4)cc23)cc1 12.2%
CSc1ccccc1NC(=O)NCCCl -4.18%
CCCN1CCN(CCCNC(=O)C(CC)n2nc(C)n3c(cc4occc43)c2=O)CC1 (centres undefined) 10.2%
O=C(CCl)Nc1sccc1C(=O)c1ccccc1 11.5%
CCOc1ccc(C2Nc3ccc4ccccc4c3-c3c2c(=O)oc2ccccc32)cc1 (centres undefined) 5.67%
Cc1nc2ccc(C(=O)O)cc2nc1C 8.31%
CC(=O)CCc1c(C)nc2ccc(C(=O)O)cc2c1Cl -3.43%
Cc1cc(C)nc(NC2=NCCN2C(=O)NC2CCCCC2)n1 1.52%
Nc1ncnc2c1ncn2[C@@H]1O[C@H](CNCc2ccccc2OCc2ccc(Cl)cc2Cl)[C@@H](O)[C@H]1O 6.96%
COc1ccccc1/C=N/NC(=O)c1ccc(NC(=O)c2ccccc2Br)cc1 1.59%
Cc1ccc(NC(=O)NC(=O)CSc2n[nH]c(N)n2)c(C)c1 -33.7%
Cc1oc(-c2nc3ccccc3n2C)cc1C(=O)c1ccccc1 -4.53%
O=C(O)c1cc(NCc2ccc3c(c2)OCO3)ccc1N1CCOCC1 12.2%
O=C(CN1CCN(Cc2ccc3c(c2)OCO3)CC1)Nc1ccc(N2CCOCC2)cc1 -4.89%
CC(=O)N1CCN(c2ccc(NC(=O)c3ccc4c(c3)OCO4)cc2)CC1 9.85%
O=C(O)c1ccc(NCc2ccc3c(c2)OCO3)cc1 7.49%
O=C(NCc1ccc2c(c1)OCO2)C(=O)NCC1OCCN1S(=O)(=O)c1ccccc1 (centres undefined) 4.4%
Cc1cccc(OCC(=O)N2CCCc3ccccc32)c1 -0.63%
COc1ccc(CN(C)CCCn2cnc(C(=O)Nc3ccc(C)c(C)c3)n2)cc1OC 8.28%
CN1CCN(Cc2cccc(Oc3ccccc3)c2)CC1 4.23%
COc1ccccc1CN1CCN(C(=O)c2ccco2)CC1 -1.8%
CCN1CCN(Cc2cccc(Oc3ccccc3)c2)CC1 22.4%
COc1cc(CN2CCN(Cc3ccccc3C(F)(F)F)CC2)cc(OC)c1OC 5.51%
O=C(c1ccco1)N1CCN(Cc2cccc3ccccc23)CC1 15.8%
COc1cccc(CN2CCN(c3ncccn3)CC2)c1OC 2.75%
Cc1cc(Br)ccc1NC(=O)CCSc1ccccc1 2.79%
Cc1ccc(NC(=O)c2cc(N(C)C)ccc2[P+](=O)O)cc1 4.54%
Cc1ccc(C(=O)O)cc1N1CCCC1=O -7.73%
CCC(Sc1nc2n[nH]c(C)c2c(=N)n1-c1ccc(C)c(Cl)c1)C(=O)N1CCOCC1 (centres undefined) 8.01%
Oc1ccccc1CN1CCCC(N2CCc3ccccc3C2)C1 (centres undefined) 12.1%
c1ccc2c(c1)CCN(C1CCCCC1)C2 26.9%
COCCN(CCOC)C(=O)COC(=O)c1ccc(Cl)c(S(=O)(=O)N(C)c2ccccc2)c1 3.9%
CC1=C(SCc2ccccc2)C(=O)c2ccccc2C1=O -10.4%
O=S1(=O)N=C(SCCO)c2ccccc21 4.31%
Cc1ccc(OCCNC(=O)C(C)SCC(=O)Nc2ccc(F)cc2)cc1 (centres undefined) 1.75%
O=C1C=CC(=O)N1c1ccc(O)cc1 15.3%
O=C(O)c1ccc2c(c1)C(=O)N(c1ccc(Nc3ccccc3)cc1)C2=O 9.3%
O=C(c1ccc(Cl)c(Cl)c1)c1cc(-c2ccccn2)c(N2CCOCC2)s1 6.1%
O=C(c1ccc(Cl)c(S(=O)(=O)N2CCCC2)c1)N1CCN(c2ccc(F)cc2)CC1 6.75%
O=C(c1ccc(Cl)c(S(=O)(=O)N2CCCCC2)c1)N1CCN(c2ccccc2)CC1 11.4%
Cc1ccc(-c2cc(C(=O)N3CCN(c4ccccc4O)CC3)c3ccccc3n2)cc1 2.39%
O=C(c1ccccc1)N1CCN(c2ccccc2)CC1 5.43%
COc1ccc(N2CCN(C(=O)c3cc(C4CC4)nn3-c3ccccc3)CC2)cc1 27.4%
CC(=O)c1ccc(N2CCN(C(=O)c3ccc(C(=O)c4ccccc4)cc3)CC2)cc1 -1.4%
COc1ccc(-c2cc(C(=O)N3CCN(c4ccccc4)CC3)c3ccccc3n2)cc1 -2.68%
O=C(c1cc(C2CC2)nn1-c1ccccc1)N1CCN(c2ccccc2O)CC1 5.58%
CCOC(=O)c1c(C)[nH]c(C(=O)N/N=C/c2ccc(OC)c(OC)c2)c1C -4.46%
COc1ccc(NC(=O)c2cccc(NC3=NC4CS(=O)(=O)CC4S3)c2)cc1Cl (centres undefined) 10.8%
CCc1nnc(N/N=C\c2ccc(OC(C)=O)c(OC)c2)n1N 10.6%
CCC1(CC)C(=O)N(c2ccccc2)C(=N)N(c2ccccc2)C1=O -9.62%
N#Cc1cccc(NC(=O)CN2CCN(Cc3ccccc3)CC2)c1 10.1%
